# Test results reported in PubChem BioAssay AID588397 (National Center for Advancing Translational Sciences (NCATS), 2011).
# In all, about 1,300 compounds went through this assay and about 1,000 (77%) were called active. Not shown: some 7% with an inconclusive outcome. So high a share suggests a set chosen from earlier hits. The list shows a part of the results. A number with no mark means an inactive call. Calls follow the shape of the dose curve; as a rule, active = well fitted inhibition curve with a large enough effect; inconclusive = small, poorly fitted or top-dose-only effect; inactive = no such curve, though single readings can be large or run the other way.
# Experiment: qHTS of small molecules that selectively kill Giardia lamblia: Hit Validation.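 Also: viability measured as ATP content by luminescence so killing lowers signal; nearly all actives have a fitted effect of over 65% in size.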
# Details: Giardia lamblia trophozoite viability, dose-response; series mostly up to 38.3 µM; activity change, negative = killing: at the top concentration
# Method in brief: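 Trophozoite viability was measured as ATP-dependent luminescence, read 15-30 min after reagent addition. Before that, parasites at 100 cells/well were exposed to compounds for 48 h, anaerobically, at 37 deg C.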
# % is scaled to controls: 0 for no effect and ±100 for the full control effect; potency is read from the fitted curve at half-maximal effect.
Structure (SMILES),Potency,"activity change, negative = killing [%]"
CCOn1c(=O)c(-c2cccc([N+](=O)[O-])c2)[n+]([O-])c2ccccc21,1030 nM (active),
Cc1ccc(NC(=O)Cn2cnc([N+](=O)[O-])c2)cc1C,8180 nM (active),
CNc1nnc(-c2ccc(N(C)C)cc2)s1,3260 nM (active),
COc1cccc(/C=C/c2ccc3ccccc3n2)c1OC(C)=O,8180 nM (active),
Cc1ccc(NC(=O)c2ccc([N+](=O)[O-])o2)cc1C,460 nM (active),
COc1ccc(OC)c2c(C)c(C)[nH]c12,,1.8
COc1ccc(-c2nc(CSCC(=O)NC3CCCC3)c(C)o2)cc1OC,,-30.1
O=C(/C=C/c1cccnc1)/C=C/c1cccnc1,18300 nM (active),
c1coc(-c2nc3cc4ccccc4cc3nc2-c2ccco2)c1,3650 nM (active),
S=C(NCCc1ccccc1)N/N=C/c1cccs1,23100 nM (active),
CCOC(=O)N/N=C\c1ccc([N+](=O)[O-])s1,4100 nM (active),
CC(NC(=O)COc1cccnc1[N+](=O)[O-])c1ccc(Cl)cc1Cl (stereo not drawn),3260 nM (active),
CCOC(=O)Cc1csc(SCC(=O)NC2CCCCC2)n1,,-6.03
CC(=O)OCON[N+]([O-])=NC(C)C,918 nM (active),
O=[N+]([O-])c1cccc2nc3ccccc3c(NCCCn3ccnc3[N+](=O)[O-])c12,1630 nM (active),
O=C(NN(c1ccccc1)c1ccccc1)c1ccc([N+](=O)[O-])o1,1830 nM (active),
O=C1/C(=C/c2ccncc2)CCC/C1=C\c1ccncc1,18300 nM (active),
Cc1ccc(Nc2cc(C)nc3c(C)ccc([N+](=O)[O-])c23)cc1,146 nM (active),
CN(C(=O)c1ccc(NC(=O)Cc2ccc(NC(=O)C3CCCN(S(=O)(=O)c4cccc([N+](=O)[O-])c4)C3)cc2)cc1)C1CCCC1 (stereo not drawn),,1.44
COc1ccc(-c2ncn(CCC#N)c2[N+](=O)[O-])cc1,206 nM (active),
CCOC(=O)N=Nc1c2ccccc2c2nc3no[nH]c3nc12,365 nM (active),
COC(=O)C1=C(C)N(C)C(=O)NC1c1ccc([N+](=O)[O-])o1 (stereo not drawn),460 nM (active),
c1ccc2nc3c(cc2c1)CCCC3,10300 nM (active),
CCCc1ccc(-c2cc(C(=O)N/N=C/c3ccc([N+](=O)[O-])o3)c3ccccc3n2)cc1,1630 nM (active),

Structure (SMILES),Potency,"activity change, negative = killing [%]"
COc1ccc(CCN=c2c([N+](=O)[O-])nn(-c3cccc(C)c3)n2O)cc1OC,5160 nM (active),
CC1C/C(=C/c2ccncc2)C(=O)/C(=C/c2ccncc2)C1 (stereo not drawn),11600 nM (active),
CN(C)CCCN(C(=O)c1cc2cc([N+](=O)[O-])ccc2s1)c1nc2cc3c(cc2s1)OCCO3,1630 nM (active),
N/C(=N/OC(=O)c1ccc(Cl)cc1)c1ncc([N+](=O)[O-])s1,1300 nM (active),
CCN1CCN(Cc2ccc(NC(=O)Nc3ccccc3)cc2)CC1,9180 nM (active),
COc1ccccc1CNC(=O)CSc1ccsc1[N+](=O)[O-],1450 nM (active),
Cc1[nH]c2ccccc2c1C(=O)C(C)OC(=O)c1ccc([N+](=O)[O-])o1 (stereo not drawn),1830 nM (active),
O=C(Oc1cccc2c(O)cccc12)c1ccccc1Cl,,-9.35
CC(Oc1cccnc1[N+](=O)[O-])C(=O)Nc1cccc(Cl)c1 (stereo not drawn),3650 nM (active),
CCn1ncc([N+](=O)[O-])c1C(=O)Nc1nc2cccc(C)c2s1,4100 nM (active),
COc1cc(Nc2ccc(C)cc2)c([N+](=O)[O-])nc1[N+](=O)[O-],1450 nM (active),
O=C(N/N=C\c1ccc(O)c([N+](=O)[O-])c1)C1COc2ccccc2O1 (stereo not drawn),5160 nM (active),
COc1ccc(-n2nc([N+](=O)[O-])c(=NCCc3ccc(OC)c(OC)c3)n2O)cc1,1160 nM (active),
COc1ccc2nc(C)cc(N/N=C/c3cccc(OC)c3O)c2c1,918 nM (active),
COc1ccccc1C(=O)C1CCCN(C(=O)c2ccco2)C1 (stereo not drawn),,29.9
CC(C)Oc1cc(O)c2c(=O)c(-c3ccc(O)cc3)coc2c1,516 nM (active),
CC(C)CNC(=S)NC(=O)c1csc([N+](=O)[O-])c1,1300 nM (active),
[O-][n+]1c2cc(C(F)(F)F)ccc2c2n1CCN=C2c1ccc(Cl)cc1,410 nM (active),
Cc1ccc(C(=O)Nc2ccc3c(c2)OCCO3)o1,7290 nM (active),
Cc1ccc(CNC(=O)CSc2ccsc2[N+](=O)[O-])cc1,2590 nM (active),
CCCCCCSc1ccc([C@H]2N[C@@](Cc3ccccc3)(C(=O)OC)[C@H]3C(=O)N(C)C(=O)[C@@H]23)cc1,,-9.35
CCN(CC)C(=O)Cn1cc([N+](=O)[O-])cc1[N+](=O)[O-],460 nM (active),
O=C(Nc1cccnc1)c1ccc([N+](=O)[O-])o1,1300 nM (active),
Cc1cc(N2CCN(C)CC2)nc2ccc(NC(=S)N3CCN(c4ccc(F)cc4)CC3)cc12,1300 nM (active),

Structure (SMILES),Potency,"activity change, negative = killing [%]"
O=C(CSc1ccsc1[N+](=O)[O-])NC1CCCC1,1030 nM (active),
O=C(Nc1ccc2[nH]ncc2c1)c1ccccc1Cl,5790 nM (active),
CC1CC(C)C(=O)C(C(CC2CC(=O)NC(=O)C2)OC(=O)CC(=O)c2ccccc2)C1 (stereo not drawn),130 nM (active),
COc1ccc(NC(=O)c2ccc([N+](=O)[O-])o2)cc1,1030 nM (active),
O=[N+]([O-])c1cncc([N+](=O)[O-])c1Nc1ccccc1Cl,5160 nM (active),
Cc1cccc(N2CCN(Cc3ccc([N+](=O)[O-])o3)CC2)c1C,729 nM (active),
COc1ccccc1Nc1cc(C)nc2c(C)ccc([N+](=O)[O-])c12,2590 nM (active),
CC(NC(=O)c1ccc(N(C)C)c([N+](=O)[O-])c1)c1ccc(-n2ccnc2)cc1 (stereo not drawn),4600 nM (active),
O=c1c([N+](=O)[O-])cccn1Cc1cccc(Cl)c1,4600 nM (active),
N/C(=N/OC(=O)c1ccccc1Cl)c1ncc([N+](=O)[O-])s1,1630 nM (active),
COc1cc(/C=C2\COC/C(=C\c3cc(OC)c(OC)c(OC)c3)C2=O)cc(OC)c1OC,11600 nM (active),
Cc1ccc(CCNC(=O)CN2C(=O)COc3ccc(S(=O)(=O)N4CCOCC4)cc32)cc1,,-1.26
C/C(=N/NC(=O)C(O)(c1ccccc1)c1ccccc1)c1ccc([N+](=O)[O-])o1,365 nM (active),
CN(C)c1ccc2nsnc2c1[N+](=O)[O-],3650 nM (active),
O=c1c(-c2ccc(F)cc2)coc2cc(O)ccc12,918 nM (active),
COc1ccc(-n2nc([N+](=O)[O-])c(=NCCC3=CCCCC3)n2O)cc1,4100 nM (active),
Cc1cccc(NC(=O)c2ccc([N+](=O)[O-])o2)c1,729 nM (active),
Cc1ccc(C(=O)NC(=O)OCCn2c(C)cnc2[N+](=O)[O-])cc1,183 nM (active),
CN(Cc1ccccc1)C(=O)c1ccc([N+](=O)[O-])o1,3650 nM (active),
NC(=S)N/N=C1\c2ccccc2-c2c(C(=O)O)cccc21,,-2.7
CCN(C(=O)COC(=O)c1cc(S(=O)(=O)N2CCc3ccccc32)ccc1OC)C1CCS(=O)(=O)C1 (stereo not drawn),,36.6
O=C1CCCN1CCCN=c1c([N+](=O)[O-])nn(-c2ccc(Cl)cc2)n1O,3650 nM (active),
COc1ccc(-c2nc(NCCCN(C)C)c3ccccc3n2)cc1,818 nM (active),
O=C(NCC1CCN(Cc2ccc(F)cc2)CC1)Nc1cc(F)ccc1F,,-28.9

Structure (SMILES),Potency,"activity change, negative = killing [%]"
Cc1ccc(CNC(=O)c2ccc([N+](=O)[O-])o2)cc1,1830 nM (active),
CCCNC(=O)Cn1c(=O)n(C)c2ccccc21,,2.52
CN=c1scc(-c2ccccc2F)n1/N=C(\C)c1cccnc1,4100 nM (active),
CN(C)c1ccc(/C=C/c2ccc3cc(N)ccc3n2)cc1,183 nM (active),
CC1=NN(c2nc3ccccc3[nH]2)C(=O)/C1=C/N(C)C,3650 nM (active),
CCOC(=O)C1=C(C)NC2=C(C(=O)c3ccccc32)C1c1ccc([N+](=O)[O-])o1 (stereo not drawn),729 nM (active),
COc1ccc(CCNc2oc(COc3ccc(Br)cc3)nc2C#N)cc1OC,,-29.8
O=C(N/N=C/c1ccc([N+](=O)[O-])o1)c1cc(-c2cccc(Br)c2)nc2ccccc12,1160 nM (active),
O=C(Nc1ccc(N2CCOCC2)c(Cl)c1)c1ccc([N+](=O)[O-])o1,729 nM (active),
CCOc1ccc2nc(NC(=O)c3c([N+](=O)[O-])cnn3CC)sc2c1,1830 nM (active),
O=C1c2cc(F)ccc2-n2c1nc1ccccc1c2=O,1830 nM (active),
O=C(NNC(=O)c1ccc([N+](=O)[O-])o1)c1ccccc1,516 nM (active),
N#Cc1c(Nc2ccccc2)[n+]([O-])c2ccc(Cl)cc2[n+]1[O-],1630 nM (active),
O=C(O)c1cc(Cl)c(Cl)cc1C(=O)N1CCCC1,,-0.809
COc1cc(/C=C2\SC(=O)N(c3ccc(Cl)cc3)C2=O)cc([N+](=O)[O-])c1O,4100 nM (active),
O=C(Nc1ncc([N+](=O)[O-])s1)C1COc2ccccc2O1 (stereo not drawn),290 nM (active),
CC(=O)c1cccc(NC(=O)c2ccc([N+](=O)[O-])o2)c1,1160 nM (active),
CCn1c(=O)n(CC)c2cc(N)ccc21,,16.7
O=C(N/N=C/c1ccc([N+](=O)[O-])o1)c1cc(-c2ccc(-c3ccccc3)cc2)nc2ccccc12,1030 nM (active),
CCCC[n+]1c(/C=C/c2c(OC)cc(OC)cc2OC)ccc2ccccc21,,-13.9
Cc1ccc(S(=O)(=O)Nc2ccc(C(OC(=O)c3ccccc3[N+](=O)[O-])(C(F)(F)F)C(F)(F)F)cc2)cc1,3650 nM (active),
